According to ChEMBL document CHEMBL3988442, “University of Dundee, Small-Polar-MMV Screening Library” (2021):
Out of some 48,000 compounds screened, about 13,000 (27%) showed an effect of 50% or more. This is one part of the list.

Each compound was assayed on Wolbachia pipientis (assay: Anti-Wolbachia Cell-Based Screen). Settings: 5 µM.
Assay type: functional
Parameters: scale not given: in the data most compounds retested in dose-response had high values

Row | SMILES | Percent Effect [%]
1 | CCc1ccc(CN(C)Cc2cnc(S(=O)(=O)CC)n2CCOC)cc1 | -8.303
2 | CC(C)OCCC(=O)Nc1cc(C(=O)N(C)C(C)C)ccc1Cl | -18.48
3 | CCN(C(C)=O)C(c1cccnc1)c1cc(C)cc(C)c1 (stereo not given) | 0.6077
4 | COc1cccc(CN2CCCC2c2cncc(Nc3nncs3)n2)c1 (stereo not given) | 147.7
5 | O=C(CCNS(=O)(=O)c1ccccc1)N1CCOC(c2ccccc2)C1 (stereo not given) | 1.988
6 | CC(C)CNC(=O)c1nc2c(s1)CCN(C(=O)c1cccnc1)CC2 | -3.468
7 | O=C(Nc1cnc(N2CCOCC2)nc1)c1ccc(C(F)(F)F)cc1 | -14.92
8 | COCCOc1ncccc1NCc1nc2ccccc2n1C | 92.25
9 | Cc1ccc2c(c1)C(=O)CC1(CCN(Cc3ccccc3)CC1)O2 | 106.6
10 | CN(Cc1cccc(F)c1)C1CCN(CCc2ccccn2)CC1 | 5.619
11 | COCCNS(=O)(=O)c1ccc(Cl)c(C(=O)N(C)Cc2ccsc2)c1 | 14.25
12 | CCc1nc(CN2CCCC(NCc3ccc(C(N)=O)cc3)C2)no1 (stereo not given) | -8.136
13 | CNS(=O)(=O)c1cccc(C(=O)N(C)Cc2ccsc2)c1 | 124.1
14 | CNc1cc2c(nn1)CCN(C(=O)c1ccc3c(c1)CCC3)C2 | 114.4
15 | Cc1cccc2c1nc1n2[C@@H](CNC2CCCCC2)COC1 | -2.586
16 | Cc1ccc(N2CC3(COCCN(Cc4cnn(C)c4)C3)OCC2=O)s1.O=C(O)C(F)(F)F (stereo not given) | -8.814
17 | CCN(CC)S(=O)(=O)c1csc(C(=O)N2CCC(C(N)=O)CC2)c1 | 5.806
18 | COCCN1CCN(C(=O)C[C@@H]2C[C@@H](C(C)C)[C@H](CC#N)C=C2C)CC1 | 7.225
19 | Cc1ccc(OCC(=O)N(C)Cc2cccc(F)c2)cn1 | 7.779
20 | Cc1cc2ccccc2n1CCC(=O)N1CCC[C@H]1C(N)=O | -2.793
21 | COCC(=O)N1CCC2(CCCN(Cc3cnn(C)c3)C2)C1 (stereo not given) | 0.82
22 | COCCSc1ccc(C(C)NC(=O)Nc2cn[nH]c2)cc1 (stereo not given) | -2.849
23 | CC(C)N(C)Cc1cnc2n1CCN(Cc1ccc(F)cc1)C2.O=C(O)C(F)(F)F.O=C(O)C(F)(F)F | 108.1
24 | Cc1nnc(CN(C)C2CCN(CCc3cccs3)C2)n1C (stereo not given) | 4.049
25 | Cc1c(Cl)c(C(=O)N2CC(c3cccnc3)C2)nn1C | 11

Row | SMILES | Percent Effect [%]
26 | COc1cc(NCC(=O)NC(C)(C#N)C(C)C)cc(OC)c1OC (stereo not given) | -11.73
27 | CC1(C)Cc2c(cnn2-c2cccc(F)c2)C(NC2CCSCC2)C1 (stereo not given) | 7.076
28 | Cc1cccc(C(C)(C)NC(=O)CS(=O)(=O)CC(C)C)c1 | 15.34
29 | Cc1noc(C[C@@H]2COC[C@H]3CN(C(=O)C4=CCCC4)C[C@@H]23)n1 | -8.987
30 | O=C(NCCc1ccccn1)C1=NN(c2ccccc2)C(=O)CN1 | 14.32
31 | COC1CCN(S(=O)(=O)N2CC[C@@](O)(C3CCC3)[C@H](C)C2)CC1 | -8.21
32 | CCc1ccc(CN2CCc3ncnc(N4CCOCC4)c3CC2)o1.O=C(O)C(F)(F)F | 10.74
33 | O=C(CN1CCCCC1C1OCCO1)Nc1ccc(F)c(F)c1 (stereo not given) | -7.301
34 | COC(C(=O)N1CCN(Cc2noc(C)n2)CC1)c1ccccc1 (stereo not given) | -8.523
35 | NCC1Cc2cccc(-c3nccc(N4CCC(O)CC4)n3)c2O1 (stereo not given) | -9.933
36 | CNc1oc(-c2cc(S(=O)(=O)N3CCCCCC3)c(C)o2)nc1C#N | 9.909
37 | CCc1nnsc1C(=O)N1CCOC(c2nc(C(C)C)n[nH]2)C1 (stereo not given) | 112.8
38 | Cc1csc(N2CCCN(C(=O)CCN3CCCC3=O)CC2)n1 | 4.733
39 | CCCn1cnc(S(=O)(=O)Nc2cccnc2-n2cccn2)c1 | 0.1975
40 | Cc1ccc(CNCC2Cn3nncc3CO2)o1 (stereo not given) | 84.72
41 | CC(C)CCN(C(=O)Nc1cccc(C(=O)N(C)C)c1)C1CC1 | -4.492
42 | NC(=O)c1nnn(-c2ccc(Cl)cc2)n1 | 106
43 | O=C(NCc1cccs1)c1nc2c(o1)CN(c1ncccn1)C2 | 0.5771
44 | CCn1nccc1CNc1[nH]cnc2nncc1-2 | 87.91
45 | Cc1noc2nc(C3CCN(Cc4ccccn4)CC3)cc(C(F)F)c12 | 126.2
46 | COc1c(C2CCCN2C(=O)c2ccc3cc[nH]c3c2)c(C)nn1C (stereo not given) | -0.02537
47 | Cc1cc(CN2CCN(S(=O)(=O)c3c(C)c(Cl)cc(C)c3Cl)CC2)on1 | 85.02
48 | O=C(O)C(F)(F)F.O=C(c1ccccc1)N1C[C@@H]2CCCO[C@@H]2[C@H](N2CCCC2)C1 | 0.7695
49 | c1cn(Cc2nnc(C3CCN(C4CCOCC4)CC3)n2C2CC2)cn1 | 2.986
50 | CN(CCCc1cc(-c2ccccc2)n[nH]1)C(=O)CCCn1cncn1 | 1.593

Row | SMILES | Percent Effect [%]
51 | Cc1noc(C)c1C(=O)N1Cc2ncn(C)c2C(COCC(C)C)C1.O=C(O)C(F)(F)F (stereo not given) | 115.1
52 | CC(C)n1cnc2c1C(C(=O)NCCC#N)N(Cc1ccccc1)CC2.O=C(O)C(F)(F)F (stereo not given) | -22.73
53 | Cc1cc(-c2ccccc2C(=O)O)nc(C2CCCCN2C)n1 (stereo not given) | 97.78
54 | CC(C)N(C)CC(=O)N(C)C(c1cccc(F)c1)c1ccccn1 (stereo not given) | 102.7
55 | CS(=O)(=O)NC[C@]12COC[C@H]1CN(C(=O)CCc1ccccc1)C2 | -0.4913
56 | COc1ccc(CN(C)[C@@H]2CN(C(=O)c3cccn3C)C[C@H]2O)cc1 | 98.88
57 | NC(=O)N1CCCC(C(=O)N2CCc3c(nc(CC4CC4)[nH]c3=O)C2)C1 (stereo not given) | 10.65
58 | CN(C)C(=O)c1cccc(Nc2cnn(C)c2)c1 | -3.903
59 | CCn1nc(C)c(CN2CCCC(c3ccc(C(=O)O)cc3)C2)c1C (stereo not given) | 3.316
60 | OC(CN1CCCCc2ccccc21)Cn1cccn1 (stereo not given) | -5.145
61 | Cc1ccc(N2CCCC(NCC(=O)NCC3CC3)C2)nn1 (stereo not given) | 1.938
62 | CCc1cnc(CN(C(C)=O)C2CCN(CCc3cccs3)C2)o1 (stereo not given) | 1.615
63 | Cc1ccc(NCCCNc2nccc(-c3cn(C)nc3C)n2)nc1 | 4.133
64 | COCCN1C[C@H]2CN(Cc3cccc(OC(F)(F)F)c3)CCN2C1=O | -4.744
65 | CCN(Cc1cc(-c2ccccn2)no1)C1CCS(=O)(=O)C1 (stereo not given) | -17.52
66 | C=Cc1ccc(C(=O)N2CCCC(Nc3ccc(OC)cc3)C2)cc1 (stereo not given) | 13.35
67 | CS(=O)(=O)Cc1ccc(CNc2ncc(C#N)cc2Cl)cc1 | -4.102
68 | CCn1c(C(=O)N2CCCN(CC(N)=O)CC2)cc2ccccc21 | 113.2
69 | CCc1ccc(C(NC(=O)CN(C)S(C)(=O)=O)C(C)(C)C)o1 (stereo not given) | -2.175
70 | Cc1noc2nc(C3CCCN(Cc4ccncc4)C3)cc(C(F)F)c12 (stereo not given) | 102.2
71 | CC(=O)N[C@@H]1CN(C2CCN(c3cccc(Cl)c3)CC2)C[C@H]1C(C)C | 15.95
72 | CC(C)C(C)NC(=O)c1cccn1Cc1cccnc1 (stereo not given) | -0.09991
73 | Cn1nc(CNC(=O)CC#N)c2c1CN(C(N)=O)CC2 | 9.409
74 | CCc1c(C)nc(N)nc1NCCSCc1[nH]cnc1C | -21.58
75 | COc1cccc(C)c1C(=O)N1C[C@@H](CN(C)C)[C@@H](CO)C1 | -2.46

Row | SMILES | Percent Effect [%]
76 | O=C(NCC1(CO)CC1)c1ccccc1Br | -13.86
77 | CN1CCN(c2cccc(NC(=O)NCc3csc(N(C)C)n3)c2)C1=O | -9.852
78 | O=C(O)C(F)(F)F.O=C(c1nc2c(o1)CN(CC1CCC1)C2)N1CCCC1 | 1.201
79 | O=C(COCc1ccccc1)N1CCCC1c1noc(C2CC2)n1 (stereo not given) | 106.9
80 | CC(C)(CN1CCCC1)CN1CCC(Cn2cc(CCO)nn2)CC1 | 39.97
81 | Cc1nc2c(c(NCc3cnc4c(c3)CCC4)n1)CNC2 | 90.56
82 | CCOC(=O)Cc1csc(NC(=O)c2ccc(=O)[nH]n2)n1 | 95.75
83 | CCS(=O)(=O)CC(=O)NCC1(c2c(F)cccc2F)CCCC1 | -2.417
84 | Cc1cc(C(=O)N[C@H](C)c2onc(C)c2C(=O)O)c(C)o1.Cl | -8.572
85 | CC(=O)N1CCCCC1c1nnc2n1CCNC2 (stereo not given) | 131
86 | CC(C)CN1C(=O)c2ccc(C(=O)NCCc3c[nH]cn3)cc2C1=O | 4.031
87 | CCc1ccc(CNC(=O)CCc2nnc(-c3ccc(C)s3)o2)nc1 | 18.56
88 | Cc1nc(C2CCCN2C(=O)Cn2cncn2)no1 (stereo not given) | 83.95
89 | COc1ccc(CN2CCCCCC2c2cccs2)c(OC)c1 (stereo not given) | 95.82
90 | O=C(CSc1nccc(-c2ccc3c(c2)OCO3)n1)N1CCOCC1 | 110.7
91 | CN(Cc1ncnn1C)C(=O)c1ccccc1NCc1ccccc1 | -8.23
92 | COc1ccc(C(=O)N2CCC(Nc3ccc(C)nn3)CC2)c(F)c1 | -2.664
93 | COc1ccccc1C1(C(=O)N2CCN(CC(C)O)CC2)CC1 (stereo not given) | -12.51
94 | CCN(Cc1ccoc1)Cc1nc(COC)no1 | -32.73
95 | Cc1cc(C)n(CCN2CCN(C(=O)c3ccc(Br)o3)CC2)n1 | 17.42
96 | CC(C)Sc1ncccc1C(=O)NCc1ccc(CS(C)(=O)=O)cc1 | 3.251
97 | COCCn1cncc1CN1CCCC(C(=O)Cc2ccccc2)C1 (stereo not given) | -2.141
98 | CC1=Nc2c(c(=O)[nH]n2C2CCOCC2)C(c2cccc(Br)c2)S1 (stereo not given) | 2.755
99 | OCCn1nnnc1Cc1ccc(Br)cc1 | -3.897
100 | CC(C)(C)C(=O)N1CCCC1c1ccc(C(=O)N2CCOCC2)s1 (stereo not given) | -16.89
